Screening results from PubChem.
TDP43 rescue: inhibitors of TDP-43 toxicity in yeast; TDP-43 expressing yeast growth rescue, BacTiter-Glo, 24 h; 410,000 tested, 1.8% active; Potency, µM (doses to about 46.1 µM), hits mostly activators; further: nearly all actives have a fitted effect of over 50% in size
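Yeast expressing TDP-43 (pregrown in raffinose, seeded at OD600=0.02 in galactose medium) exposed to compounds 24 hr at 30 deg C. Growth read by BacTiter-Glo luminescence; rescue of toxicity appears as increased signal.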
FUS yeast rescue: suppressors of FUS proteinopathy in yeast | S. cerevisiae FUS-expressing, growth rescue, OD600, 24 h | Potency, µM (series often up to 76.6 µM), most hits filed as activators | 390,000 tested, 0.24% active | AID 1347120; further: nearly all actives have a fitted effect of over 55% in size
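S. cerevisiae expressing FUS from galactose induction served as the toxicity model. Growth after 24hr at 30C, read as absorbance at 600 nm, indicates suppression of toxicity; compounds dosed at several concentrations.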
aSyn rescue: alpha-synuclein toxicity inhibition in yeast. 370,000 tested, 0.14% active. Potency, µM (titrated, usually from 46.1 µM), hits mostly activators. Yeast expressing alpha-synuclein, growth rescue, BacTiter-Glo, 24 h; further: nearly all actives have a fitted effect of over 65% in size
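Galactose-induced alpha-syn yeast (OD600=0.02, raffinose-pregrown) + pinned cpd, 24 hr, 30 deg C; growth by BacTiter-Glo luminescence. Growth restoration scores as activation.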
Abeta rescue: A-beta toxicity reversal in yeast. yeast expressing A-beta42, growth rescue, OD600, 48 h; response scale: 0% DMSO, 100% iron-clioquinol control. 410,000 tested, 0.063% active. AID 1347071. Potency, µM (highest dose often 46.1 µM), actives largely listed as activators; further: nearly all actives have a fitted effect of over 55% in size
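Yeast A-beta toxicity model in growth medium with pinned compounds, 48 h at 30 C; growth read as absorbance at 600 nm. Normalized to FeCl3/clioquinol equimolar mix (positive) and DMSO (negative).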
A number is an active result; [ ] = dose if it differs, or a comment. In the library only some 2.1% were active in any assay of this set; here they are far more common. The call rests on the fitted dose curve; in most records, active means well fitted curve in the direction sought with a large enough effect; inconclusive means small, poorly fitted or top-dose-only effect, or another doubt; inactive means no such curve, though single readings can be large; an effect the other way counts as inactive or inconclusive.

Screening Cc1ccc(C)c(Oc2nnnn2-c2ccccc2)c1 returned TDP43 rescue 11µM, FUS yeast rescue inactive, aSyn rescue inactive and Abeta rescue inactive.
C#CCSc1nc(C)cc(C(=O)OCC)c1C#N was read as TDP43 rescue 14µM, FUS yeast rescue inactive, aSyn rescue inactive and Abeta rescue inactive.
`Cc1cccc(N2CCN(C(=O)COc3ccc4c(c3)CCC4)CC2C)c1` (stereo unspecified) gave TDP43 rescue 35µM, FUS yeast rescue inconclusive, aSyn rescue inactive and Abeta rescue inactive.
Screening CC(C)C(=O)Nc1sc2c(c1C#N)CCCCC2 returned TDP43 rescue 12.6µM, FUS yeast rescue inactive, aSyn rescue inactive and Abeta rescue inactive.
Screening Cc1ccccc1CNC(=O)c1oc2c(c1C)-c1nn(Cc3ccc(Cl)cc3)cc1CC2 returned TDP43 rescue inactive, FUS yeast rescue inconclusive and Abeta rescue inactive.
`Brc1ccc(Nc2nc(-c3cccnc3)cs2)cc1` gave TDP43 rescue 11.2µM, FUS yeast rescue inactive, aSyn rescue inactive and Abeta rescue inactive.
For Cc1ccc(S(=O)(=O)NCCc2ccc(S(N)(=O)=O)cc2)cc1 the results were TDP43 rescue inactive, FUS yeast rescue inactive and Abeta rescue inactive.
Cc1cnc(C(=O)Nc2ccc(C)c(S(=O)(=O)N3CCCCCC3)c2)cn1 was read as TDP43 rescue 15.8µM, FUS yeast rescue inactive, aSyn rescue inactive and Abeta rescue inactive.
`COC(=O)C[C@H]1CC[C@@H]2[C@@H](COc3ccc(NC(=O)c4ccno4)cc3C(=O)N2C)O1` gave FUS yeast rescue inactive.
`COc1ccc([N+](=O)[O-])cc1NC(=O)CC(C)c1ccccc1` (stereo unspecified) gave TDP43 rescue 16µM, FUS yeast rescue inactive, aSyn rescue inactive and Abeta rescue inconclusive.
Screening O=C(NNC(=O)c1ccccn1)c1ccc(OC(F)F)cc1 returned TDP43 rescue 31.6µM, FUS yeast rescue inactive, aSyn rescue inconclusive and Abeta rescue inactive.
`Cc1ccc(C(=O)NNC(=S)NC(=O)c2ccc(Cl)cc2Cl)cc1` gave TDP43 rescue inconclusive, FUS yeast rescue inactive, aSyn rescue 1.12µM and Abeta rescue inactive.
`O=C(O)CNC(=O)/C=C/c1ccc(Cl)cc1Cl` gave TDP43 rescue inactive, FUS yeast rescue inactive, aSyn rescue inactive and Abeta rescue inactive.
`CCc1nn2c(=O)cc(COC(=O)c3ccccc3NC(=O)C3CCCCC3)nc2s1` gave TDP43 rescue inactive, FUS yeast rescue inactive and Abeta rescue inactive.
Cc1noc(C)c1-c1ccc(C(=O)NCCc2ccccc2)c2occc12 was read as TDP43 rescue 31.6µM, FUS yeast rescue inconclusive, aSyn rescue inactive and Abeta rescue inactive.
`CCc1ccc(OCC(=O)N(Cc2ccco2)Cc2ccccc2Cl)cc1` gave TDP43 rescue inactive, FUS yeast rescue inactive and Abeta rescue inactive.
Screening CCNC(=S)Nc1ccc2c(c1)oc1ccccc12 returned TDP43 rescue inconclusive, FUS yeast rescue inactive, aSyn rescue inactive and Abeta rescue 10µM.
Screening Cc1cccc(Cc2c(C)nc3c(C(=O)NCc4ccco4)cnn3c2C)c1 returned TDP43 rescue inactive, FUS yeast rescue 13µM, aSyn rescue inactive and Abeta rescue inactive.
For O=C(NCc1ccc(C(F)(F)F)cc1)c1ccc(-c2cccnc2)c2ccoc12 the results were TDP43 rescue 12.6µM, FUS yeast rescue inconclusive, aSyn rescue inactive and Abeta rescue inactive.
For Cc1ccc(S(=O)(=O)N2CCC(c3nc(-c4cccs4)nc4ccccc34)CC2)cc1 the results were aSyn rescue inactive.
`CCN(CC)C(=S)SCC(=O)Nc1ccc(F)cc1` gave TDP43 rescue 14µM, FUS yeast rescue inactive, aSyn rescue inactive and Abeta rescue inactive.
Screening CCN(Cc1cccs1)c1ncnc2ccc(-c3ccc4c(c3)OCO4)cc12 returned FUS yeast rescue inactive.
CCC(C)Sc1nc2c(c(=O)n1C)SC(C)C2 (stereo unspecified) was read as TDP43 rescue 17.8µM, FUS yeast rescue inactive, aSyn rescue inactive and Abeta rescue inactive.
Screening Oc1ccccc1-c1cc(-c2ccc(F)cc2)n[nH]1 returned TDP43 rescue 3.5µM, FUS yeast rescue inactive, aSyn rescue inactive and Abeta rescue inactive.
`COc1cccc(CC(=O)Nc2ccc3nc(Nc4cccc(C(F)(F)F)c4)cc(C)c3c2)c1` gave TDP43 rescue inactive, FUS yeast rescue inactive and Abeta rescue inactive.
For CCOc1ccc(-c2nc(CSCC(=O)NC3CCC3)c(C)o2)cc1 the results were FUS yeast rescue inactive.
Screening CCCn1nc(NC(=O)C2CCCO2)c2cc3cc(C)ccc3nc21 (stereo unspecified) returned TDP43 rescue 35µM, FUS yeast rescue inactive, aSyn rescue inactive and Abeta rescue inactive.
`CC(C)=CCC[C@](C)(O[C@@H]1O[C@H](CO[C@@H]2OC[C@H](O[C@@H]3OC[C@@H](O)[C@H](O)[C@H]3O)[C@H](O)[C@H]2O)[C@@H](O)[C@H](O)[C@H]1O)C1CC[C@]2(C)C1[C@H](O)CC1[C@@]3(C)CC[C@H](O)C(C)(C)C3[C@@H](O)C[C@]12C` (stereo partly specified) gave TDP43 rescue inactive, FUS yeast rescue inactive, aSyn rescue inactive and Abeta rescue inactive.
Clc1ccc(OCCSc2ncccn2)c2ccccc12 was read as TDP43 rescue inconclusive, FUS yeast rescue inactive and Abeta rescue inactive.
COC(=O)c1cccc2c1-c1ccccc1/C2=N/O was read as TDP43 rescue 13µM, FUS yeast rescue inactive, aSyn rescue inactive and Abeta rescue inactive.
Cc1[nH]c2ccccc2c1C(=O)CNc1ccc(Br)cc1 was read as aSyn rescue inactive.
Screening CC(C)(C)n1nnnc1C(c1cc2ccccc2o1)N1CCN(C(=O)OCc2ccccc2)CC1 (stereo unspecified) returned TDP43 rescue inactive, FUS yeast rescue inconclusive, aSyn rescue inactive and Abeta rescue inactive.
`Cn1nc(-c2ccccc2F)c2cc(C(=O)Nc3ccc4c(c3)OCCO4)sc21` gave TDP43 rescue 15.8µM, FUS yeast rescue inactive, aSyn rescue inactive and Abeta rescue inactive.
For Cc1cc(O)c2c(-c3ccccc3)cc(=O)oc2c1 the results were TDP43 rescue inconclusive, FUS yeast rescue inactive, aSyn rescue inactive and Abeta rescue inactive.
For Cc1ccc(S(=O)(=O)NCc2ccc3c(c2)OCO3)cc1C the results were TDP43 rescue 18µM, FUS yeast rescue inactive, aSyn rescue inactive and Abeta rescue inactive.
